Reference: PubChem BioAssay AID1445 (SRMLSC, 2008)
Among all 220,000 compounds or so, about 910 (0.41%) were called active. Only a selection was taken, and actives are over-represented in it overall. Potency and affinity values are given separately. A number with no mark means an inactive call.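 The calls were made as follows: active = primary inhibition above the hit cutoff, then over 50% inhibition at one or more dose response concentrations (cut at about 23% in these data, passing the limit was not always enough); inconclusive = conflicting primary data, or primary hits not chosen for dose response; inactive = low primary inhibition, or under 50% at every dose.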

The compounds below were run against Aminopeptidase N (Plasmodium falciparum (isolate 3D7)) (UniProt O96935) (assay: P. falciparum M1AAP inhibitors, biochemical, fluorogenic H-Leu-NHMec substrate, 1536-well (AID 1445;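 also: plate controls were DMSO full reaction for no effect and no enzyme background for full effect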)). Conditions: recombinant M1AAP, H-Leu-NHMec fluorogenic kinetic assay; at 30 µM, stronger effect = higher value unless noted.
Chain of Aminopeptidase N (Plasmodium falciparum (isolate 3D7)) (O96935 whole entry, looked up): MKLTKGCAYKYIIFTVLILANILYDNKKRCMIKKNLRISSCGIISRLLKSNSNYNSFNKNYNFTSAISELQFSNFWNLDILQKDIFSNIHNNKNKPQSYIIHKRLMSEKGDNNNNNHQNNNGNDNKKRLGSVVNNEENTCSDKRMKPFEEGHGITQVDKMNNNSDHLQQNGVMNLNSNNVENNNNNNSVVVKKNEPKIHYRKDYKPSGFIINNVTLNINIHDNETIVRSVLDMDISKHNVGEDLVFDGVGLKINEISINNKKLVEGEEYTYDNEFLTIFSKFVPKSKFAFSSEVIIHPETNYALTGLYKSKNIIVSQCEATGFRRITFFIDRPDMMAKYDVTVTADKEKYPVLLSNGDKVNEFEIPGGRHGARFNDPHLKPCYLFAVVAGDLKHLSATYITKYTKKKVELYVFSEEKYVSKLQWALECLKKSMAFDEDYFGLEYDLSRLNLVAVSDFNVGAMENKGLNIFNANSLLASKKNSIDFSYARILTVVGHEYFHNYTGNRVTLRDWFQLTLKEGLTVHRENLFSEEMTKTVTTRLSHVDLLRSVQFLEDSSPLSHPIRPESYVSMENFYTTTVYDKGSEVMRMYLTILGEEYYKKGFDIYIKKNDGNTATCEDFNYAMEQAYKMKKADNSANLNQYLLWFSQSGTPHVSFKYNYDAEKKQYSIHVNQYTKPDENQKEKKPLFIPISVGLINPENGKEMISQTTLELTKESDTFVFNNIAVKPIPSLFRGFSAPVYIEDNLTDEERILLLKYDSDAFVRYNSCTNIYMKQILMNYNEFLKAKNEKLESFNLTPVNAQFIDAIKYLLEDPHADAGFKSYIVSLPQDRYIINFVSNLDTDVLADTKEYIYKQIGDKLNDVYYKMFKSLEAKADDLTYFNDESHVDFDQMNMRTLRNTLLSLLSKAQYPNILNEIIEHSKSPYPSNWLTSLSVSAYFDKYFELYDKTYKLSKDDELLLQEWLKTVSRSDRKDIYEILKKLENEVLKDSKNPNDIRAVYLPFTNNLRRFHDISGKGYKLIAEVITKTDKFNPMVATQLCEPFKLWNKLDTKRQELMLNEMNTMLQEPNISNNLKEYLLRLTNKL

Compound	inhibition
CCOC(=O)CN(C(=O)CNC(=O)c1ccco1)C(C(=O)NC1CCCCC1)c1cccs1 (centres undefined)	2.4%
C[C@H](NC(=O)c1nc[nH]c1C(=O)N[C@@H](Cc1ccccc1)C(=O)OC(C)(C)C)c1ccccc1	-12.4%
CC(=O)Nc1ccc(S(=O)(=O)Oc2cccc(/C=C3\SC(N)=NC3=O)c2)cc1	-0.74%
Cc1cccc(OCC(=O)NCC(=O)N/N=C/c2cccnc2)c1	8.13%
NC(=O)C(=O)N/N=C/c1c(F)c(F)c(F)c(F)c1F	13.6%
CCC(=O)Oc1oc(-c2ccccc2)nc1C=Nc1ccccc1OC	24.3% (active)
Cc1ccc(N2C(=O)c3ccc(C(=O)O)cc3C2=O)c(C)c1	-3.18%
CCCCN(CC)Cc1c(O)ccc2c(-c3ccccc3)cc(=O)oc12	4.82%
COc1ccc(OC)c(C2=NOC(C(=O)NCc3ccccn3)C2)c1 (centres undefined)	-2.41%
CCOc1cc(C)c(Cl)cc1S(=O)(=O)NCC1CCCO1 (centres undefined)	1.73%
COC(=O)Cc1[nH]n(-c2ccccc2)c(=O)c1C=Nc1ccc(C)cc1	-0.62%
COc1ccc(/C=C2/S/C(=N/S(=O)(=O)Cc3ccccc3)NC2=O)cc1OC	12.7%
O=C1NCCCc2nonc21	0.35%
COc1cc(/C=C2\SC(N)=NC2=O)ccc1OCC(=O)Nc1ccc(C)cc1	10%
COc1ccc(S(=O)(=O)NCCC(C)C)cc1OC	-0.02%
Cn1c(C(O)C(O)c2ccccc2)nc2ccccc21 (centres undefined)	-1.04%
COc1cccc(OC)c1C(=O)Nn1c(-c2cccs2)nc2ccccc2c1=O	1.67%
CNC(=O)Nc1cccc(-c2ccnc(C)n2)c1	0.72%
COc1ccc(C(=O)CC(=O)c2ccccc2O)cc1OC	2.33%
CCN1C(=O)c2cccc3c(S(=O)(=O)Nc4ccccc4)ccc1c23	6.99%

Compound	inhibition
C=CCSc1nnc(NC(=O)c2ccc(Cl)nc2)s1	2.22%
CCN1CC(CN(C)Cc2cn(-c3cccc(C)c3)nc2-c2cccc(F)c2)CC1=O (centres undefined)	0.42%
COCCn1c(-c2ccco2)nc2nc3ccccc3nc21	22.9%
Cc1noc(NC(=O)c2ccccc2C(F)(F)F)c1C#N	-0.81%
CCOc1cc(/C=C2\C(=O)N(c3nc(-c4ccc(Br)cc4)cs3)N=C2c2ccccc2)ccc1O	15.7%
C/C=C\C(=O)Nc1cccc(C2=NOC3(C2)C[C@@H](C(N)=O)N(C(=O)c2ccccc2)C3)c1 (some centres undefined)	7.63%
COc1ccc(F)cc1S(=O)(=O)Nc1ccc(C)cc1	-1.13%
CCCCCCOc1ccc(C(CC(=O)O)C(N)=O)cc1 (centres undefined)	-7.78%
CNc1oc(/C=C/c2ccccc2)nc1C#N	3.76%
CCOC(=O)c1ccc(NC(=O)COc2ccc(S(=O)(=O)N3CCCC3)cc2)cc1	10.4%
COC(=O)C1=C(C)NC(C)=C(C(=O)OC)C1c1ccc(-c2cccc([N+](=O)[O-])c2)o1	7.62%
O=C(COc1ccccc1/C=C1/NC(=O)NC1=O)Nc1ccccc1	16.8%
O=C1c2ccccc2NC2(CCCC2)N1NS(=O)(=O)c1ccccc1	7.28%
COCCNc1oc(-c2ccccc2Cl)nc1C#N	10.4%
COc1ccc(NC(C)=O)cc1S(=O)(=O)N1CCN(C/C=C/c2ccccc2)CC1	2.09%
CC(C)C(C)NC(=O)CSc1nc2scc(-c3ccco3)c2c(=O)n1-c1ccccc1 (centres undefined)	4.78%
Cc1cc(N2CCCC2)c(C)cc1C=O	17.1%
COc1cc(C=O)ccc1OCC(=O)N1CCCC1	-0.53%
COc1ccccc1/C=C/C(=O)NCC(=O)N/N=C/c1cc(Br)ccc1OC	22.4%
CCOC(=O)CSc1nnc(Cc2ccccc2)n1CC1CCCO1 (centres undefined)	4.73%

Compound	inhibition
Cc1cccc(C)c1NC(=O)c1sc(Cl)nc1C	-2.07%
O=c1[nH]c2ccc(Br)cc2c(-c2ccccc2)c1N1CCOCC1	3.65%
O=C1CC(c2cccs2)c2ccc3ccccc3c2N1 (centres undefined)	0.72%
Cc1ccc(CNC(=O)CSc2nc3ccsc3c(=O)n2Cc2ccccn2)cc1	15.8%
C/C(=N\NC(=O)c1cc2ccccc2cc1O)c1cc2ccccc2o1	3.43%
COc1cccc(S(=O)(=O)Nc2ccc(C(=O)Nc3ccncc3)cc2)c1	-3.5%
CS(=O)(=O)c1ccc(Cl)c(NC(=O)COC(=O)c2cccc(C#N)c2)c1	6.76%
COCCCNC(=O)c1cc2c(=O)n3cccc(C)c3nc2n(C(C)C)c1=N	21.8%
COc1ccc(-c2nc3n(n2)C(c2ccccc2Cl)C(C(N)=O)=C(C)N3)cc1 (centres undefined)	9.41%
Cc1nnc2ccc(N3CCOCC3)nn12	0.92%
COc1cccc(C2=NN(C(=O)CCCC(=O)O)C(c3cccs3)C2)c1 (centres undefined)	2.4%
CC(C)(C)NC(=O)CN(C(=O)CS(=O)CC(=O)Nc1ccc(F)cc1)c1ccc(Cl)cc1 (centres undefined)	3.41%
O=C1CC(c2ccccc2F)c2c(c3ccccc3[nH]c2=O)O1 (centres undefined)	0.7%
CCCCC1(C)OC(=O)C(=Cc2ccc(-c3ccc(Cl)c(C(=O)O)c3)o2)C(=O)O1 (centres undefined)	9.08%
Cc1cnc(C(=O)Nc2ccccc2F)cn1	0.48%
O=c1cc(/N=C/c2coc3cc(Br)ccc3c2=O)[nH]c(=S)[nH]1	18.8%
CC(=O)NN1C(=O)c2ccccc2NC1c1ccoc1 (centres undefined)	4.92%
O=C(CSc1nccn1-c1cccc(Cl)c1)Nc1ccc2c(c1)OCCO2	24.5% (active)
COc1ccccc1NS(=O)(=O)c1cc(NC(=O)c2cccs2)ccc1N1CCOCC1	3.5%
